The values that follow come from PubChem BioAssay.

Assay [1] can be described thus: rapamycin-like changes in RPL19A-GFP expression – cell-based, S. cerevisiae, multiplex flow cytometry, primary screen (AID 1862; in the data active means percent of DMSO control GFP below about 86%;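 further: lower values mimic rapamycin by blocking the RPL19A rise seen in DMSO cells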). To be noted: S. cerevisiae RPL19A-GFP strain, flow cytometry fluorescence, 3 h; at 10 µM; stronger effect = lower value.
Assay [2] is described as follows: TOR pathway GLN3 branch reporter MEP2-GFP changes – S. cerevisiae, multiplex flow cytometry, primary screen (AID 1867;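 active means GFP response, as percent of the DMSO control, above the screen-wide mean plus 3 SD, about 139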;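 further: median GFP channel fluorescence of barcode-gated MEP2-GFP cells measured by flow cytometry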). To be noted: S. cerevisiae MEP2-GFP strain, 3 h, at 10 µM, stronger effect = higher value. Background: Flow cytometry measures light scatter and fluorescence of single cells or particles in a stream.
Assay [3] can be described thus: TOR pathway RTG branch CIT2 reporter changes – S. cerevisiae, GFP fusion, multiplex flow cytometry, primary screen (AID 1870;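 active means percent response above a set limit, the screen-wide mean plus 3 SD, cut at about 130% in these data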;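 further: barcoded CIT2-GFP strain pooled with four other GFP strains with rapamycin as positive control; median GFP fluorescence per well over plate mean of DMSO wells so 100% = DMSO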). The settings on record: S. cerevisiae CIT2-GFP expression, 3 h, at 10 µM, stronger effect = higher value.
The nature of assay [4]: TOR pathway LAP4-GFP level changes – S. cerevisiae, multiplex flow cytometry, primary screen (AID 1873;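 active means GFP signal, as percent of the solvent control, above the screen mean plus 3 SD, about 149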). The settings on record: S. cerevisiae LAP4-GFP expression, 3 h, at 10 µM, stronger effect = higher value.
Assay [5] is described as follows: reduced mouse 2C T cell binding to pMHC/ICAM-1 vesicles – MLPCN validation set, flow cytometry, LFA-1/ICAM-1 modulator project, pilot screen (AID 2523;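 active means response below a set limit, under 55% cells CD8-positive and vesicle-bound, and CD8 cells' 90th-percentile brightness under 279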;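 on vesicle binding response: mean PE anti-B7-1 fluorescence of CD8+ cells relative to row control; 100% = QL9-loaded vesicles with DMSO vehicle in the same plate row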). To be noted: 2C mouse CD8+ T cells, at 7 µM, stronger effect = lower value; double positive events: measured here: CD8+/vesicle+ event percentage.
For assay [6], the target named is Integrin beta-1 (Homo sapiens) + Integrin alpha-4 (Homo sapiens) (UniProt P13612+P05556). The assay is described as follows: alpha4beta1 integrin LIBS antibody binding reduction – U937 cells, HUTS-21 mAb, flow cytometry, validation set, VLA-4 allosteric modulator project, pilot screen (AID 2674;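 active means inhibition above 50%, about 3 SD of the validation set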;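 further: antibody binding induced by the VLA-4 ligand LDV present at three times its Kd; 0% = LDV ligand with antibody and no compound and 100% = antibody without LDV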). To be noted: HUTS-21 LIBS mAb binding, at 6.7 µM, stronger effect = higher value.
Integrin beta-1 (Homo sapiens) + Integrin alpha-4 (Homo sapiens), sequence (P05556 whole entry, looked up): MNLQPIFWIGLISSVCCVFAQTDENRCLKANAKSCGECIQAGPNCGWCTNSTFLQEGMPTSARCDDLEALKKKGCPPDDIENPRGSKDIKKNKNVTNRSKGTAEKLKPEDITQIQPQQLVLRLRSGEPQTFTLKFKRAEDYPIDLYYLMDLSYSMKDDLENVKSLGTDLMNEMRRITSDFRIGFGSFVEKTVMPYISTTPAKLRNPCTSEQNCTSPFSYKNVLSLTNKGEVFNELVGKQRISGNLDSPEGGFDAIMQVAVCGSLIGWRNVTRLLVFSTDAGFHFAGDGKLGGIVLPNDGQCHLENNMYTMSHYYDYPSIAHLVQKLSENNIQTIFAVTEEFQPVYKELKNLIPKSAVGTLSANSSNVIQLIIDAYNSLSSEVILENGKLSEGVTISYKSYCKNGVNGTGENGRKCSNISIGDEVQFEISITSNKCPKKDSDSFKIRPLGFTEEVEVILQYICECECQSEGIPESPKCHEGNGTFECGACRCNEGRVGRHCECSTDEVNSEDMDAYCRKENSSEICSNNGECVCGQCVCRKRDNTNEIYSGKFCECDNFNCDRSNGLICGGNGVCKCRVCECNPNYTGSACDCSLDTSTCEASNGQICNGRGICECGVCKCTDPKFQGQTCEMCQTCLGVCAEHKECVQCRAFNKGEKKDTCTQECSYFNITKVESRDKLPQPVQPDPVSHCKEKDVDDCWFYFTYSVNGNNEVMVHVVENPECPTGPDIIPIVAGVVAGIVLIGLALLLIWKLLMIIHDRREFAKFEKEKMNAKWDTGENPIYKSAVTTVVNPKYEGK
Integrin beta-1 (Homo sapiens) + Integrin alpha-4 (Homo sapiens), sequence (P13612 whole entry, looked up): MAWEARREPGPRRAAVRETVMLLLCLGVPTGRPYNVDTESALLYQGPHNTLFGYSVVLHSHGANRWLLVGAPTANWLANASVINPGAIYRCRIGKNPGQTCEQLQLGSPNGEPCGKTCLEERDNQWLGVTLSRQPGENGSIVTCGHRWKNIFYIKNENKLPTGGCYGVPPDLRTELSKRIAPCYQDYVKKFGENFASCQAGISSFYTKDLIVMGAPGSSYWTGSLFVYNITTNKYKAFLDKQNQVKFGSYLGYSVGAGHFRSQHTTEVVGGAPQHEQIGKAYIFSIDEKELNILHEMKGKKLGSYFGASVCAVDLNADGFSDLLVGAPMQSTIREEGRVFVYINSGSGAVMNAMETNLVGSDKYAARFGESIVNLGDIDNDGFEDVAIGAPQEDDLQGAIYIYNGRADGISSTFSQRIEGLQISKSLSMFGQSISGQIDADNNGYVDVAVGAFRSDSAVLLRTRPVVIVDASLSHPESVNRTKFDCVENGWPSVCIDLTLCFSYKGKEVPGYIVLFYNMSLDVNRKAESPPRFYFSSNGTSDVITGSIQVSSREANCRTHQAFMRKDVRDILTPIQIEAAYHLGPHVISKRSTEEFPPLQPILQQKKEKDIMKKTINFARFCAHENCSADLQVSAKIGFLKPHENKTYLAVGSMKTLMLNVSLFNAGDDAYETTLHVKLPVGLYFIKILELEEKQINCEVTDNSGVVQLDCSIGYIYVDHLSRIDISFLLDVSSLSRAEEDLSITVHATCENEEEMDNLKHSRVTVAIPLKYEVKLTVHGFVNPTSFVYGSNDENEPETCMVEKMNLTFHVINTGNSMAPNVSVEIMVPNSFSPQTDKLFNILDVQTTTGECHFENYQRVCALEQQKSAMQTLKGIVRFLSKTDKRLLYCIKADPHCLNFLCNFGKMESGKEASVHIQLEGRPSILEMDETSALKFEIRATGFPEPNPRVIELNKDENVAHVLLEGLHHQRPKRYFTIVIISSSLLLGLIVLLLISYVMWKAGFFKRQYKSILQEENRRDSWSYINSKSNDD

The nature of assay [7]: calorie-restriction mimetic ROS inhibitors, yeast – validation compound set, pilot screen (AID 2706;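 active means superoxide response below 65% of plate, a cut near 3 SD across the whole screen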;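 further: yeast exposed to compound for one week at 30 degrees C before staining; 100% = mean of all compound wells on the same plate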). To be noted: S. cerevisiae aging, superoxide DHE fluorescence; at 10 µM; stronger effect = lower value.
For assay [8], the target named is Beta-adrenergic receptor kinase 1 (Homo sapiens) (UniProt P25098). Put plainly: GRK2 binders displacing RNA aptamer, biochemical, validation, human GRK2, bead flow cytometry (AID 488806;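 active means aptamer binding inhibition above 30%, about 3 SD of noise from non-fluorescent compounds; inactive means inhibition at or below 30%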). To be noted: bead-bound GRK2, FAM-aptamer displacement, at 10 µM, stronger effect = higher value.
Beta-adrenergic receptor kinase 1 (Homo sapiens), sequence (P25098 whole entry, looked up): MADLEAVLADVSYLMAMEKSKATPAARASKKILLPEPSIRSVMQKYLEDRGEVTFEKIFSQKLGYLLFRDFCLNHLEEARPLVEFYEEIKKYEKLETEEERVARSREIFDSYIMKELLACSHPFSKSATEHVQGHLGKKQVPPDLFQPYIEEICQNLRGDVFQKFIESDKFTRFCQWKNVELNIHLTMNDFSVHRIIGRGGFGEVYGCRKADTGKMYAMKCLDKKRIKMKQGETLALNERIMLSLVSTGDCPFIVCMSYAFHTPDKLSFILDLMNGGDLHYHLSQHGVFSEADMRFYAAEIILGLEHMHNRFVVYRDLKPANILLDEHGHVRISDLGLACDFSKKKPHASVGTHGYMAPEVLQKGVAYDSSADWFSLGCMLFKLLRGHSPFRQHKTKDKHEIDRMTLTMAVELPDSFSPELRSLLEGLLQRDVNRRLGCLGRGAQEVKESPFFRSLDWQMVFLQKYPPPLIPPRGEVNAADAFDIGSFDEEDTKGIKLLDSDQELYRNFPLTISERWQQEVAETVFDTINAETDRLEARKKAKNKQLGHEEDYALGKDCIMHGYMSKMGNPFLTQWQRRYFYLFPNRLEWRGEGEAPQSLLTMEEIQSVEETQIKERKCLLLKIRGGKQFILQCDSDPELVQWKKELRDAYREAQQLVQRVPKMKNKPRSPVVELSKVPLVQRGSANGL
Assay [9] addresses AP-2 complex subunit beta (Homo sapiens) (UniProt P63010). Put plainly: beta-arrestin/AP2 interaction blockers – biochemical, validation set, GST-AP2 beads, flow cytometry, pilot screen (AID 504541;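 active means inhibition above 54%, about 3 SD of non-fluorescent compounds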;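 further: AP2 carries R879A mutation and is captured from E. coli lysate; bead-bound FITC arrestin peptide fluorescence measuring arrestin peptide binding to AP2; 0% = DMSO wells and 100% = excess unlabeled arrestin peptide control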). To be noted: FITC arrestin peptide, at 10 µM, stronger effect = higher value.
Assay [10] in a line: cytosolic pH regulators acting via V-ATPase – S. cerevisiae, pHLuorin, HTS validation (AID 504600; in the data active means response above about 15%;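 further: plate controls were DMSO for no effect and reference compound for full effect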). To be noted: V-ATPase proton transport, at 10 µM, stronger effect = higher value.
In assay [11] the test system is anti-desmoglein-3 scFv antibody binding to human DSG3. The assay is described as follows: blockers of pathogenic pemphigus antibody–desmoglein-3 binding – biochemical, validation compound set, bead-based, flow cytometry, pilot screen (AID 588368;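 active means binding below the plate cutoff, the plate median minus 3 SD, with a reading above zero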;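 further: signal is the median channel fluorescence of bead-bound GFP antibody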). To be noted: Protein G beads, DSG3-Fc, scFv-GFP binding, at 10 µM, stronger effect = lower value.
Assay [12] concerns Botulinum neurotoxin type F light chain protease (Clostridium botulinum). The assay is described as follows: Clostridium botulinum type F light chain protease inhibitors, microsphere substrate cleavage, validation (AID 588459). To be noted: multiplex microsphere protease substrate cleavage assay, flow cytometry; at 10 µM; stronger effect = higher value.
Assay [13] deals with Botulinum neurotoxin type A (Clostridium botulinum) (UniProt P0DPI0). Put plainly: BoNT/A light chain protease inhibitors, biochemical, multiplex microsphere flow cytometry, validation set (AID 588460). The settings on record: at 10 µM, stronger effect = higher value.
Botulinum neurotoxin type A (Clostridium botulinum), sequence (P0DPI0 whole entry, looked up): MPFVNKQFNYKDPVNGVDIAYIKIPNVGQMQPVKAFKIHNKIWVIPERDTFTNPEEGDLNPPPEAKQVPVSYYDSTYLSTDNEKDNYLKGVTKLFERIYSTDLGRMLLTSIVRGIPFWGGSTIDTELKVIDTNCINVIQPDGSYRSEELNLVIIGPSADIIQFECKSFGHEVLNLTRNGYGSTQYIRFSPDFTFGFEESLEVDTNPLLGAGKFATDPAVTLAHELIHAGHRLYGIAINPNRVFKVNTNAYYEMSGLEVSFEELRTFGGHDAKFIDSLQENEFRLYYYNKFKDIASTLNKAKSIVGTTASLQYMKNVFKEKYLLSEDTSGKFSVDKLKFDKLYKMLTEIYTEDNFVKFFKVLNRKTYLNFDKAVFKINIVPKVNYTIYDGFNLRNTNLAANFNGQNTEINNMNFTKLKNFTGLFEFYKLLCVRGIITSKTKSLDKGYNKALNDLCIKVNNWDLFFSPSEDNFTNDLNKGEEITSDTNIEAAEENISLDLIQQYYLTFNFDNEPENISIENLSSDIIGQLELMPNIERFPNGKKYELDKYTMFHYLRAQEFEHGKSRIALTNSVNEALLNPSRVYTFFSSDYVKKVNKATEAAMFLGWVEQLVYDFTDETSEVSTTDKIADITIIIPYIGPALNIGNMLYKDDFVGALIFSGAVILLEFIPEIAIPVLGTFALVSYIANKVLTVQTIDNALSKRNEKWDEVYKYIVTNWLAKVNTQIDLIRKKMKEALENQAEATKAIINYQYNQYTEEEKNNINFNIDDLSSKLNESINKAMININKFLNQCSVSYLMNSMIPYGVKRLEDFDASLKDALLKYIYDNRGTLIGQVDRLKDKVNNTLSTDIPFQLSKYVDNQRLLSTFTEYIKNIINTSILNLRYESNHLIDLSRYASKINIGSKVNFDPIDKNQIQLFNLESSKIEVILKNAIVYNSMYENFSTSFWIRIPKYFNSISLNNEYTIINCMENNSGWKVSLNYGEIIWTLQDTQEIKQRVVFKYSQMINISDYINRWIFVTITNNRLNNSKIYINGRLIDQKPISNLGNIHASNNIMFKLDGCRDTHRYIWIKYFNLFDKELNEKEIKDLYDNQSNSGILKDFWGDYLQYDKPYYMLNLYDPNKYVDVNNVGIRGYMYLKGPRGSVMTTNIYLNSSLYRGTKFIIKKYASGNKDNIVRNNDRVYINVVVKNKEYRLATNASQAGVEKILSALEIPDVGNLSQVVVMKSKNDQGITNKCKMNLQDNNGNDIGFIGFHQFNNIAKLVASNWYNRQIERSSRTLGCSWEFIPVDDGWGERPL
The target in assay [14] is Lethal factor (Bacillus anthracis) (UniProt P15917). Put plainly: Bacillus anthracis lethal factor inhibition, microsphere flow cytometry protease assay, validation at 10 µM (AID 588461). The settings on record: multiplex microsphere protease cleavage assay, stronger effect = higher value.
Assay [15] can be described thus: Nile Red efflux blockade in pump-expressing yeast – validation compound set, multiplex, phenotypic, pilot screen (AID 588506;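 active means efflux inhibition above 0.42, the validation set average plus 4 SD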;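 further: Nile Red retained in cells so higher fluorescence means more efflux inhibition; 0 = negative control wells and 1 = enniatin B 25 µM full block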). To be noted: S. cerevisiae pump-expressing triplex, Nile Red efflux flow cytometry; at 10 µM; stronger effect = higher value.
Assay [16] addresses ATP-binding cassette sub-family B member 6 (Homo sapiens) (UniProt Q9NP58). The assay is described as follows: blockers of ABCB6-driven porphyrin uptake – K562-ABCB6 cells, flow cytometry, validation set, pilot screen (AID 588550;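 active means inhibition above the screen-wide mean plus 3 SD, about 51%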;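 further: 0% = DMSO wells and 100% = benzethonium chloride 70 µM positive control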). To be noted: K562-ABCB6 porphyrin accumulation, 1 h, at 10 µM, stronger effect = higher value.
Assay [17] can be described thus: AML differentiation inducers, ER-HoxA9 marrow cells – cell-based, GFP/MAC1 double positive, flow cytometry, validation set, primary screen (AID 588685;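 active means differentiation response of at least 50%, scaled between solvent and reference control, from cells with both markers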;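 further: compound exposure lasts four days before antibody staining and flow analysis; 0% = DMSO wells and 100% = 5 µM fulvestrant positive control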). The settings on record: stronger effect = higher value.

Molecules are shown by their SMILES. Inconclusive results are not listed. Activity calls are given as the source filed them. Unless noted, how the calls were made is not given here.

AP-2 complex subunit beta (Homo sapiens), sequence (P63010 whole entry, looked up, one chain of several): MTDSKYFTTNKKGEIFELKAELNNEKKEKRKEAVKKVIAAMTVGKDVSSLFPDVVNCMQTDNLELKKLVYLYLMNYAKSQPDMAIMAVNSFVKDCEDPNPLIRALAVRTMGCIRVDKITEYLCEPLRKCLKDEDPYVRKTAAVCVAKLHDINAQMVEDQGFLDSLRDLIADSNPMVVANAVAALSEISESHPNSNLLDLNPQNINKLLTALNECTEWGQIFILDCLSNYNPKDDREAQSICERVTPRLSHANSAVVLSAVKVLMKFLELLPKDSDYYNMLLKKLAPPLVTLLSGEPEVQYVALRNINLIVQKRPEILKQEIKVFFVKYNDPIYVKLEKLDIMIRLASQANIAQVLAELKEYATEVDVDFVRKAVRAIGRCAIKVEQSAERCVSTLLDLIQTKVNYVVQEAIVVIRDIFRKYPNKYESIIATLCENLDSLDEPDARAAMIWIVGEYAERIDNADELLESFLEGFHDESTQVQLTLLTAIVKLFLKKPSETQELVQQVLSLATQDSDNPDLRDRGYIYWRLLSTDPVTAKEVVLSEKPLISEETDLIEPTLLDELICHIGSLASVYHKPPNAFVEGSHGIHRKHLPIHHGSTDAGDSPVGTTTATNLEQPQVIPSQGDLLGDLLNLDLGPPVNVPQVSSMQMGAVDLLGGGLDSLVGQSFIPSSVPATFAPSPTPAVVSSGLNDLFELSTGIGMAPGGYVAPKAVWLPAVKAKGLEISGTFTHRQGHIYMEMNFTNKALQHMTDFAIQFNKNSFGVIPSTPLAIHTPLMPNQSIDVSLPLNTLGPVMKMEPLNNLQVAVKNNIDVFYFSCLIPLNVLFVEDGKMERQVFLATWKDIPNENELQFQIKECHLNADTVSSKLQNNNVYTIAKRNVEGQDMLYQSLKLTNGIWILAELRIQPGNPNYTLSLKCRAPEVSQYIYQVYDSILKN

By inhibition is commonly meant the relative decrease from the control value, in per cent. Take `CC(=O)C1=C(C)OC(N)=C(C(=O)OC(C)C)C12C(=O)Nc1ccccc12` (stereo unspecified): the percent of DMSO control GFP in assay [1] was 102% (inactive). Moreover, the GFP response vs DMSO was 105% (inactive) in assay [2] and 99.4% (inactive) in assay [4]. Besides, the percent response of DMSO control in assay [3] is 103% (inactive). The double positive events in assay [5] was 56.3%. The vesicle binding response in assay [5] was 194% (inactive). Moreover, the inhibition in assay [6] is 0.69% (inactive); in [9] it was 0.23% (inactive); in assay [12], -2.3% (inactive); in [13], -0.1% (inactive); in assay [14], -1.4% (inactive); in assay [16], 8% (inactive). Also, the superoxide response (% of plate) in assay [7] is 103% (inactive). Besides, in assay [8], the aptamer binding inhibition is 0% (inactive). Also, the response in [10] was -0.91% (inactive). Further, the binding (% of control) in assay [11] was 93.8% (inactive). The efflux inhibition (fraction of control) in assay [15] was 0.1 (inactive). The differentiation response in assay [17] was -18% (inactive).

For `COc1ccc(NC2=NCC(C)S2)cc1` (stereo unspecified), the percent of DMSO control GFP in assay [1] is 103% (inactive). In addition, the GFP response vs DMSO in [2] is 101% (inactive); in assay [4] it was 89.3% (inactive). For the same molecule, in assay [3], the percent response of DMSO control was 109% (inactive). In assay [5], this molecule registered a double positive events of 69.5%. Also, the vesicle binding response in assay [5] is 150% (inactive). The inhibition in assay [6] is 11% (inactive); in [9], 5.98% (inactive); in assay [12], -2.8% (inactive); in assay [13], 0.2% (inactive); in assay [14], -2.7% (inactive); in assay [16] it was 0% (inactive). For the same molecule, the superoxide response (% of plate) in assay [7] is 101% (inactive). The aptamer binding inhibition in [8] was 2% (inactive). Besides, the response in [10] is 4.39% (inactive). Besides, the binding (% of control) in assay [11] was 100% (inactive). In addition, the efflux inhibition (fraction of control) in assay [15] was 0.195 (inactive). Also, the differentiation response in assay [17] is -3.11% (inactive).

For `COc1ccc(OC)c(C(O)C(C)N)c1` (stereo unspecified), the percent of DMSO control GFP in [1] is 103% (inactive). The GFP response vs DMSO in assay [2] was 94.1% (inactive); in [4], 87.4% (inactive). For the same molecule, the percent response of DMSO control in assay [3] was 95.4% (inactive). This molecule yielded a double positive events in assay [5] of 59.9%. Also, the vesicle binding response in assay [5] was 41.1% (inactive). The inhibition in assay [6] is 7.85% (inactive); in assay [9], -0.56% (inactive); in [12], 2.2% (inactive); in assay [13], 1.1% (inactive); in assay [14], 3.1% (inactive); in assay [16] it was 10% (inactive). In addition, the aptamer binding inhibition in [8] is 0% (inactive). Also, the response in assay [10] was 1.5% (inactive). For the same molecule, the binding (% of control) in assay [11] is 105% (inactive). The efflux inhibition (fraction of control) in assay [15] is 0.61 (active). Further, the differentiation response in [17] is 24.7% (inactive).

Take `C[C@H]1CCC[C@H](O)CCCCCc2cc(O)cc(O)c2C(=O)O1`: in assay [1], the percent of DMSO control GFP is 104% (inactive). Further, the GFP response vs DMSO in [2] was 94.8% (inactive); in assay [4] it was 87.3% (inactive). In addition, the percent response of DMSO control in [3] is 106% (inactive). In assay [5], this molecule gave a double positive events of 52.7%. For the same molecule, the vesicle binding response in assay [5] is 191% (inactive). Further, the inhibition in assay [6] is -7.7% (inactive); in [9], -16.7% (inactive); in assay [12], 0.3% (inactive); in assay [13] it was -0.8% (inactive); in [14], -4.3% (inactive); in assay [16], 9% (inactive). Also, the superoxide response (% of plate) in assay [7] is 106% (inactive). Besides, the aptamer binding inhibition in assay [8] is -4% (inactive). In assay [10], the response is 3% (inactive). For the same molecule, in [11], the binding (% of control) was 106% (inactive). Also, in [15], the efflux inhibition (fraction of control) is -0.28 (inactive). In addition, in [17], the differentiation response is -34.1% (inactive).
